# In PubChem BioAssay (NCATS):
# A number with no mark means an inactive call. Results filed as inconclusive are left out. A call without a number means that no potency is given here. The source made the active and inactive calls. Unless noted, calls follow the shape of the dose curve; as a rule, active = well fitted curve in the direction sought with a large enough effect; inconclusive = small, poorly fitted or top-dose-only effect, or another doubt; inactive = no such curve, though single readings can be large; an effect the other way counts as inactive or inconclusive.
# Legend:
# CP266 = assay: qHTS profiling for inhibitors of Plasmodium falciparum proliferation (AID 504749); also: nearly all actives have a fitted effect of over 60% in size; also: potency is read from the fitted curve at half-maximal effect; settings: P. falciparum in erythrocytes, SYBR Green DNA, 72 h; series mostly up to 28.7 µM
# Summary of the method: (§1)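 Readout was DNA-dye fluorescence from lysed cultures, ex 485/em 535 nm. Parasitized red cells had grown 72 h with compound; data scaled between 0.29 uM artemisinin and DMSO wells and corrected using vehicle-only plates.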
# DIV14 = assay: as above; settings: P. falciparum in erythrocytes, SYBR Green DNA, 72 h; series mostly up to 12.8 µM
# Summary of the method: as §1
# DIV17 = assay: as above; settings: P. falciparum in erythrocytes, SYBR Green DNA, 72 h; series mostly up to 12.8 µM
# Summary of the method: as §1
# TAB109 = assay: as above; settings: P. falciparum in erythrocytes, SYBR Green DNA, 72 h; series mostly up to 12.8 µM
# Summary of the method: as §1
# W2 = assay: as above; settings: P. falciparum in erythrocytes, SYBR Green DNA, 72 h; series mostly up to 12.8 µM
# Summary of the method: as §1
# [1] = Cell Viability - BJ (AID 421; calls by dose curve;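 also: potency is read from the fitted curve at half-maximal effect; cells exposed to compound for 40 hours at 37 °C before readout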); settings: BJ fibroblast viability, qHTS
# Summary of the method: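 Cytotoxicity as drop in intracellular ATP (CellTiter-Glo, 20 min RT) after 40 hr compound exposure of BJ fibroblasts at 37 °C. Titrations scaled between DMSO and 100 uM tamoxifen, Hill-fitted for AC50.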
# [2] = Cell Viability - Jurkat (AID 426;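 active = dose-dependent loss of cell ATP signal giving a full or clear fitted curve, ranked by lower potency value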; also: potency is read from the fitted curve at half-maximal effect); settings: qHTS
# Summary of the method: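 Jurkat (clone E6-1, human T-cell leukemia) cells, 5000/well in complete medium, were exposed to compound for 40 hr at 37 °C. Viability was read as intracellular ATP by CellTiter-Glo luminescence; AC50 came from Hill fits of concentration-response data.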
# [3] = Cell Viability - Hek293 (AID 427;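 active = compounds whose dose-response curve shows a full or clear partial loss of cell viability, called from curve shape rather than a numeric limit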;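 also: potency is read from the fitted curve at half-maximal effect; cells exposed to compound for 40 hours at 37 °C before reading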); settings: qHTS
# Summary of the method: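 Luminescent ATP content (CellTiter-Glo, 20 min at room temperature) was measured after a 40 hr, 37 °C compound exposure of HEK293 cells. AC50 values came from Hill-equation fits of qHTS concentration-response data normalized to DMSO and 100 uM tamoxifen.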
# [4] = Cell Viability - HepG2 (AID 433; calls by dose curve;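 also: potency is read from the fitted curve at half-maximal effect; potency for ATP loss meaning cytotoxicity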); settings: qHTS
# Summary of the method: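 Cytotoxicity read as ATP loss (CellTiter-Glo luminescence) after 40 hr compound exposure of HepG2, 1500 cells/well, 37 °C. AC50 by Hill equation; 0% set by DMSO, 100% inhibition by 100 uM tamoxifen.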
# [5] = Cell Viability - MRC5 (AID 434; calls by dose curve;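 also: potency is read from the fitted curve at half-maximal effect; potency reflects cytotoxicity seen as loss of intracellular ATP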); settings: MRC5 lung fibroblast viability, qHTS
# Summary of the method: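 MRC5 normal human lung fibroblasts, 1500 cells/well, exposed to compound for 40 hr at 37 C. Cellular ATP was read by CellTiter-Glo luminescence; data normalized to DMSO and 100 uM tamoxifen, with AC50 from Hill fits.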
# [6] = qHTS Assay for Identification of Small Molecule Inducers of Hypoxia Response (AID 2120; active = well fitted curve in the direction sought with a large enough effect in the signal ratio, with a control signal flat, not every such curve was filed as active; the % refers to the signal ratio); settings: hypoxia response reporter cells, beta-lactamase ratio readout; series mostly up to 104 µM
# Summary of the method: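 HRE-beta-lactamase reporter in CellSensor HRE-bla ME-180 cells, 2500 cells/well in Opti-MEM with 0.5% dialyzed FBS; compounds tested as titration series, 17 h at 37 degrees C. CCF4 substrate 2.5 h at room temperature; AC50 from 460/530 nm ratio.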
# [7] = qHTS Assay for Identification of Small Molecule Agonists for Hypoxia Response Element Signaling Pathway (AID 914; active = well fitted activation curve with a large enough effect in the signal ratio, with a control signal flat, not every such curve was filed as active; the % refers to the signal ratio; also: potency is read from the fitted curve at half-maximal effect); settings: ME-180 HRE-bla reporter, beta-lactamase ratio, CoCl2, 17 h; activation: hits give high values
# Summary of the method: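 HRE-bla ME-180 assay for agonist-like enhancement of an EC50 CoCl2 stimulus: 17 h at 37 degrees Celsius, CCF4 for 2.5 h, ratiometric 460/530 nm signal converted to %Activity and fitted to AC50.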
# 7G8 = assay: qHTS profiling for inhibitors of Plasmodium falciparum proliferation (AID 504749); also: nearly all actives have a fitted effect of over 60% in size; also: potency is read from the fitted curve at half-maximal effect; settings: P. falciparum in erythrocytes, SYBR Green DNA, 72 h; series mostly up to 12.8 µM
# Summary of the method: as §1
# CP297 = assay: as above; settings: P. falciparum in erythrocytes, SYBR Green DNA, 72 h; series mostly up to 12.8 µM
# Summary of the method: as §1
# DFO2036 = assay: as above; settings: P. falciparum in erythrocytes, SYBR Green DNA, 72 h; series mostly up to 12.8 µM
# Summary of the method: as §1
# ICS = assay: as above; settings: P. falciparum in erythrocytes, SYBR Green DNA, 72 h; series mostly up to 12.8 µM
# Summary of the method: as §1
# [8] = qHTS Assay for Identification of Small Molecule Antagonists for NFkB Signaling Pathway (AID 895; active = well fitted inhibition curve with a large enough effect in the signal ratio, with a control signal flat, not every such curve was filed as active; the % refers to the signal ratio); settings: NFkB beta-lactamase reporter cells, FRET ratio 460/530, stimulated with 10 pM TNF alpha; series mostly up to 38.3 µM
# Summary of the method: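 ME-180 NFkB-bla cells (beta-lactamase under NFkB response element), plated overnight, treated with compound then 10 pM TNF alpha (about EC50) for 5 hrs at 37 C. LiveBLAzer FRET read at 460/530 nm emission, 405 nm excitation.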
# [9] = target: Muscarinic acetylcholine receptor M1 (Rattus norvegicus) (UniProt P08482); assay: qHTS Assay for Antagonists of Acetylcholine Muscarinic M1 Receptor: Kinetic Measurement of Intracellular Calcium Response (AID 943); settings: M1-expressing cells, kinetic intracellular calcium fluorescence; series mostly up to 35.3 µM;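 also: Fluo-4 calcium signal as peak divided by basal fluorescence over 4 min; nearly all actives have a fitted effect of over 75% in size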
# Summary of the method: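 CHO cells stably expressing rat M1 were loaded with no-wash Fluo-4 dye for 1 h at 37C, pre-incubated 10 min with compound, then challenged with EC80 carbachol (100 nM final); kinetic calcium read 4 min, peak/basal ratio.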
# [10] = S16 Schwann cell PMP22 intronic element beta-lactamase assay (AID 624044; calls by dose curve; also: nearly all actives have a fitted effect of over 15% in size); settings: S16 rat Schwann cells, PMP22 element beta-lactamase FRET, 24 h; series mostly up to 17.1 µM
# Summary of the method: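 Rat S16 Schwann cells with beta-Lac driven by a PMP22 intronic element, compound-treated 24 h at 37 °C. LiveBLAzer FRET B/G read: 460 nm normalized to potassium clavulanate vs DMSO; 535 nm FRET as viability; concentration-effect curves classified.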
# [11] = target: Pyruvate kinase (Leishmania mexicana) (UniProt Q27686); assay: qHTS Validation Assay for Activators of Leishmania Mexicana Pyruvate Kinase (AID 959); settings: purified L. mexicana pyruvate kinase, enzyme activity
# Summary of the method: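 Eight-point qHTS titrations; enzyme 0.2 nM LmPYK (E451W mutant); substrates 0.5 mM PEP, 0.1 mM ADP; 7 mM MgCl2; 1 h room temperature; PKLight luminescence normalized to neutral control.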
# Chain of Muscarinic acetylcholine receptor M1 (Rattus norvegicus) (P08482 whole entry, looked up): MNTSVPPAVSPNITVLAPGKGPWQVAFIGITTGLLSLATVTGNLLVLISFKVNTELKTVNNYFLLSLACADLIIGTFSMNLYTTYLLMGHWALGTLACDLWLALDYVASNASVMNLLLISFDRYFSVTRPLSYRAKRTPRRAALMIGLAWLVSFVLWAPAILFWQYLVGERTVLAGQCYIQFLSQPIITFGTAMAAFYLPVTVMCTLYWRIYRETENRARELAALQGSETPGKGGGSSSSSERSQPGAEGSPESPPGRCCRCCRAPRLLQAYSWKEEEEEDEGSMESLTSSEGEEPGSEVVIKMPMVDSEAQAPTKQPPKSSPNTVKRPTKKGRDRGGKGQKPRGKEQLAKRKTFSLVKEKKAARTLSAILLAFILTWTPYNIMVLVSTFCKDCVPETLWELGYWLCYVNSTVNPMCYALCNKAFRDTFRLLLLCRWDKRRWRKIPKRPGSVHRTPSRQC
# Chain of Pyruvate kinase (Leishmania mexicana) (Q27686 2-499 E452W): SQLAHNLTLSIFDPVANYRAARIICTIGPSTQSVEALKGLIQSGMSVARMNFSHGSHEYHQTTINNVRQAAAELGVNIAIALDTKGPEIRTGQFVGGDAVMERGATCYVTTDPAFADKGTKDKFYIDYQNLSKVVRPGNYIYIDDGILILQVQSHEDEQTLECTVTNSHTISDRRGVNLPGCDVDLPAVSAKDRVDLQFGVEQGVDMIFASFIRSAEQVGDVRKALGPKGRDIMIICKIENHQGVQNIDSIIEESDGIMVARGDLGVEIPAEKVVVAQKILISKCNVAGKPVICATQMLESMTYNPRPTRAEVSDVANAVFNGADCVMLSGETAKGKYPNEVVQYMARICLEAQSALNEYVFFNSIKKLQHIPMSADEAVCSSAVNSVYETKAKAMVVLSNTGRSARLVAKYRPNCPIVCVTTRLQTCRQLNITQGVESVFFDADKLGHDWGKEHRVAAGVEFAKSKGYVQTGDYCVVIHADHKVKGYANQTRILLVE
compound,measurement,setting,value
CN1CCCC[C@@H]1CCN1c2ccccc2Sc2ccc(S(C)=O)cc21 (stereo not given in full),Potency,CP266,inactive
same,Potency,DIV14,inactive
same,Potency,DIV17,inactive
same,Potency,TAB109,inactive
same,Potency,W2,inactive
Cc1occc(=O)c1O,Potency,[1],> 92 µM
same,Potency,[2],> 92 µM
same,Potency,[3],> 92 µM
same,Potency,[4],> 92 µM
same,Potency,[5],> 92 µM
same,outcome,[6],inactive
CC1=CC(=O)CC(C)(C)C1(O)/C=C/C(C)=C\C(=O)O (stereo not given),Potency,[1],> 92 µM
same,Potency,[2],> 92 µM
same,Potency,[3],> 92 µM
same,Potency,[4],> 92 µM
same,Potency,[5],> 92 µM
same,outcome,[6],inactive
COc1ccc2[nH]cc(CCNc3nc(-c4ccoc4)nc4ccccc34)c2c1,activation,[7],-13.1%
Cc1ccccc1-c1cncnc1NCCN1CCOCC1,Potency,[7],3.16 µM (active)
O=c1cnc2cnc(N3CCOCC3)nc2n1C[C@H]1CCCO1,activation,[7],9.58%
c1ccc2c(Nc3ccncc3)nc(-c3ccc4c(c3)OCO4)nc2c1,activation,[7],-1.29%
CC[C@@]12CCCN3CCc4c(n(c5ccccc45)C(=O)C1)[C@H]32,Potency,CP266,inactive
same,Potency,TAB109,inactive
O=C(c1cnccn1)N1CCC2(CCN(Cc3ccncc3)CC2)CC1,activation,[7],2.3%
O=c1c(-c2cc(F)cc(F)c2)nc2cnc(Oc3ccccc3)nc2n1C[C@H]1CCCO1,activation,[7],3.51%
CN1CCN(c2ncc3nc(-c4ccccc4)c(=O)n(CCC#N)c3n2)CC1,Potency,[7],3.16 µM (active)
CCCN[C@@H](C)C(=O)Nc1ccccc1C,Potency,7G8,inactive
same,Potency,CP297,inactive
same,Potency,DFO2036,inactive
same,Potency,DIV14,inactive
same,Potency,DIV17,inactive
same,Potency,ICS,inactive
same,Potency,TAB109,inactive
same,Potency,W2,inactive
CCCCCN(CCCCC)C(=O)[C@H](CCC(=O)O)NC(=O)c1ccc(Cl)c(Cl)c1,Potency,[8],inactive
same,Potency,[9],inactive
O=C(O)CNC(=O)[C@@H](CS)Cc1ccccc1,Potency,[8],inactive
same,Potency,[9],inactive
CN(C)[C@@H]1C(=O)C(C(N)=O)=C(O)[C@]2(O)C(=O)C3=C(O)c4c(O)ccc(Cl)c4[C@H](O)[C@H]3C[C@@H]12,Potency,[8],inactive
same,Potency,[9],inactive
same,Potency,CP266,inactive
same,Potency,CP297,inactive
same,Potency,DIV14,inactive
same,Potency,DIV17,inactive
same,Potency,ICS,3.98 µM (active)
same,Potency,W2,5.36 µM (active)
N[C@@H](CO)C(=O)NNCc1ccc(O)c(O)c1O,Potency,[8],inactive
same,Potency,[9],inactive
same,outcome,[10],inactive
same,Potency,7G8,inactive
same,Potency,CP266,inactive
same,Potency,CP297,inactive
same,Potency,DIV14,inactive
same,Potency,DIV17,inactive
same,Potency,ICS,inactive
same,Potency,TAB109,inactive
CC(C)(C)NC[C@H](O)c1cc(O)cc(O)c1,Potency,7G8,inactive
same,Potency,CP266,inactive
same,Potency,CP297,inactive
same,Potency,DFO2036,inactive
same,Potency,DIV17,inactive
same,Potency,ICS,inactive
same,Potency,W2,inactive
C[C@@H](CCc1ccccc1)NC[C@H](O)c1ccc(O)c(C(N)=O)c1,Potency,7G8,11.2 µM (active)
same,Potency,CP266,inactive
same,Potency,CP297,inactive
same,Potency,TAB109,inactive
C[C@@H]1c2cccc(O)c2C(O)=C2C(=O)[C@@]3(O)C(O)=C(C(N)=O)C(=O)[C@@H](N(C)C)[C@@H]3[C@@H](O)[C@@H]21,Potency,[9],inactive
same,Potency,7G8,3.98 µM (active)
same,Potency,ICS,3.55 µM (active)
same,Potency,W2,4.26 µM (active)
CO/N=C(\C(=O)N[C@@H]1C(=O)N2C(C(=O)O)=C(COC(C)=O)CS[C@@H]12)c1csc(N)n1,Potency,[8],inactive
same,Potency,[11],25.1 µM (active)
same,Potency,7G8,inactive
same,Potency,CP266,inactive
same,Potency,CP297,inactive
same,Potency,DIV14,inactive
same,Potency,DIV17,inactive
same,Potency,ICS,inactive
same,Potency,TAB109,inactive
same,Potency,W2,inactive
O=c1c(-c2cccs2)nc2cnc(Oc3cccc(Cl)c3)nc2n1C1CC1,Potency,[7],3.16 µM (active)
COc1ccc(-c2nc3cnc(N4CCNCC4)nc3n(C3CC3)c2=O)cc1,Potency,[7],3.16 µM (active)
CCn1cc(C(=O)O)c(=O)c2cc(F)c(N3CCN[C@@H](C)C3)c(F)c21,Potency,7G8,inactive
same,Potency,CP266,inactive
same,Potency,CP297,inactive
same,Potency,DIV14,inactive
same,Potency,DIV17,inactive
same,Potency,ICS,inactive
same,Potency,W2,inactive
